Experimental findings from the supplement of paper PMC3545927 are described below.

This is one part of the list. No count for the full screen is at hand.

The assay deals with furin, P09958. Nature of the assay: furin cleavage Z-score vs untreated control; higher = more cleavage, active = 3.5 or more, inactive = 1 or less, 8 variable residues between constant flanks. The method in brief:
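Sequencing of released DNA, tagged with adapters by PCR, gave read counts used as abundance. That DNA was freed when purified furin cut N-terminally bead-bound 8-mer peptides fused to a cDNA oligonucleotide, in 0.01 ml reactions at 1:10 enzyme:substrate in 50 mM HEPES pH 7.5 with CaCl2 and NaCl, lasting 7.5, 15 or 30 min. The cleavage Z-score was the lowess-adjusted log count versus furin-free reactions, scaled by median absolute deviation.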

Sequence of furin, P09958 (P09958 whole entry, the tested form may be a part): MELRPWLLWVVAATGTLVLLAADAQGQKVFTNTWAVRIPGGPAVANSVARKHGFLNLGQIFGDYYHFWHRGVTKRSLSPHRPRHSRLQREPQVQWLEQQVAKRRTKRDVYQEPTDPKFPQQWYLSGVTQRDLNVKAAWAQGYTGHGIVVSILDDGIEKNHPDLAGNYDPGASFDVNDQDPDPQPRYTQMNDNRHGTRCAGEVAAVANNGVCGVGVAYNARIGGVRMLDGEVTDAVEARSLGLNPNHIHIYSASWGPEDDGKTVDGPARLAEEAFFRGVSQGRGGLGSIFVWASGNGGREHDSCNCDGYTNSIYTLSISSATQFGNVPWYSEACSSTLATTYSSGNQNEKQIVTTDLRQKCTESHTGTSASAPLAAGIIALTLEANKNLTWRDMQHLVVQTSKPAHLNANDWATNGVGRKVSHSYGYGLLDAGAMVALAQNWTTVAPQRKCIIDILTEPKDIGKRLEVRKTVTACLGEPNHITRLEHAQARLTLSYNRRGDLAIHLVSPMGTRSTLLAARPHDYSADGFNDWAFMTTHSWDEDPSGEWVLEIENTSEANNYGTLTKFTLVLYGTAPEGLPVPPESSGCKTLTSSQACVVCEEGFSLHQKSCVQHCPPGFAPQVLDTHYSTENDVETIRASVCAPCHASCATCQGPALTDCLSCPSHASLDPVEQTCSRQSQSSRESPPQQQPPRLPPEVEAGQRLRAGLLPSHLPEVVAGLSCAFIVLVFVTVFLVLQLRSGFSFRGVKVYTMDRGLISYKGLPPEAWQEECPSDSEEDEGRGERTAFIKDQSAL

As for CAQYFLTRVEAGNASASA [HC584], the “furin cleavage Z-score” value (7.5 min) was -0.544 (inactive), the “furin cleavage Z-score” value (15 min) was -0.576 (inactive) and the “furin cleavage Z-score” value (30 min) is 0.581 (inactive).
For CADHLEFWEGAGNASASA [HC937] the same measures were 0.211 (inactive), -1.35 (inactive) and 0.811 (inactive).
For CATVPCHRPSAGNASASA [HC2318] the same measures were -1.23 (inactive), 0.611 (inactive) and 0.585 (inactive).
In the same order, the values of CASFGSSSTSAGNASASA [HC1336] are -0.845 (inactive), -1.34 (inactive) and 0.561 (inactive).
On to CAPCGIVPAKAGNASASA [HC407], for which the “furin cleavage Z-score” value (7.5 min) is 0.926 (inactive), the “furin cleavage Z-score” value (15 min) was 0.441 (inactive) and the “furin cleavage Z-score” value (30 min) was 0.898 (inactive).
For CAITPCSGSWAGNASASA [HC1824] the same measures were -0.759 (inactive), -0.739 (inactive) and -0.66 (inactive).
In the same order, the values of CARPKRRKPRAGNASASA [FS-3017] are 6.7 (active), 9.47 (active) and 8.98 (active).
In the same order, the values of CAEVITSTWVAGNASASA [HC2184] are -0.201 (inactive), -0.151 (inactive) and 0.767 (inactive).
Turning to CAMEECKQHLAGNASASA [HC31], the “furin cleavage Z-score” value (7.5 min) was 0.641 (inactive), the “furin cleavage Z-score” value (15 min) was 0.811 (inactive) and the “furin cleavage Z-score” value (30 min) was 0.523 (inactive).
In the same order, the values of CADIHRNKRKAGNASASA [FS-408] are 0.37 (inactive), 0.486 (inactive) and 2.04.
For CACVWRRKRKAGNASASA [FS-324] the same measures were 4.9 (active), 7.08 (active) and 5.25 (active).
In the case of CARSARRKRKAGNASASA [FS-1610], the “furin cleavage Z-score” value (7.5 min) is 9.41 (active), the “furin cleavage Z-score” value (15 min) was 11.4 (active) and the “furin cleavage Z-score” value (30 min) is 7.56 (active).
As to CADVPRRKRKAGNASASA [FS-1316], the “furin cleavage Z-score” value (7.5 min) was 7.09 (active), the “furin cleavage Z-score” value (15 min) is 7.66 (active) and the “furin cleavage Z-score” value (30 min) was 8.13 (active).
CARSACQRQKAGNASASA [HC1392]: the “furin cleavage Z-score” value by setting is: (7.5 min) 0.38 (inactive); (15 min) -0.49 (inactive); (30 min) 1.17.
In the same order, the values of CADVPCHRPSAGNASASA [HC2311] are 0.698 (inactive), 1.24 and 0.271 (inactive).
As for CAPREVPCHRAGNASASA [HC2439], the “furin cleavage Z-score” value reads like this: (7.5 min) -1.48 (inactive); (15 min) 1.55; (30 min) -0.302 (inactive).
In the same order, the values of CAWDVVCCSMAGNASASA [HC2108] are 0.349 (inactive), -0.375 (inactive) and 0.29 (inactive).
In the same order, the values of CARGPRRRRSAGNASASA [FS-856] are 11.2 (active), 10 (active) and 7.78 (active).
For CADSGGARRSAGNASASA [FS-226], the “furin cleavage Z-score” value (7.5 min) was -0.625 (inactive), the “furin cleavage Z-score” value (15 min) is -0.697 (inactive) and the “furin cleavage Z-score” value (30 min) was -0.757 (inactive).
In the same order, the values of CARGPRARRSAGNASASA [FS-855] are 7.87 (active), 7.54 (active) and 4.95 (active).
Take CARGPRRASAAGNASASA [FS-1711]: the “furin cleavage Z-score” value (7.5 min) is -0.617 (inactive), the “furin cleavage Z-score” value (15 min) is -0.431 (inactive) and the “furin cleavage Z-score” value (30 min) is -0.848 (inactive).
For CARAKRNAVLAGNASASA [FS-2545] the same measures were 6.45 (active), 7.8 (active) and 6.91 (active).
For CASTPCSASLAGNASASA [HC2557] the same measures were 0.819 (inactive), 0.0223 (inactive) and 0.939 (inactive).
As for CARAKRFLRKAGNASASA [FS-1992], the “furin cleavage Z-score” value by setting is: (7.5 min) 4.11 (active); (15 min) 4.74 (active); (30 min) 7.62 (active).
In the same order, the values of CARAKRFVSIAGNASASA [FS-1993] are 4.74 (active), 4.17 (active) and 5.92 (active).
In the same order, the values of CASTPCSAVLAGNASASA [HC2550] are -1.46 (inactive), -0.0198 (inactive) and -0.52 (inactive).
In the same order, the values of CARAKRFASLAGNASASA [FS-2635] are 4.64 (active), 6.47 (active) and 8.89 (active).
For CARAKRVSWDAGNASASA [FS-1681], the “furin cleavage Z-score” value is -0.617 (inactive) (7.5 min), 0.099 (inactive) (15 min) and 0.302 (inactive) (30 min).
For CATTVRLRAYAGNASASA [HC928] the same measures were 0.53 (inactive), 0.398 (inactive) and -0.429 (inactive).
As for CAVQAWKSKKAGNASASA [HC1473], the “furin cleavage Z-score” value is 0.322 (inactive) (7.5 min), 1.5 (15 min) and -0.486 (inactive) (30 min).
On to CARIRRMWNDAGNASASA [FS-2955], for which the “furin cleavage Z-score” value (7.5 min) was 3.22, the “furin cleavage Z-score” value (15 min) was 2.6 and the “furin cleavage Z-score” value (30 min) is 4.32 (active).
In the same order, the values of CARSGRSANAAGNASASA [FS-2522] are 1.32, 0.616 (inactive) and 1.79.
For CARIRRMADAAGNASASA [FS-2339] the same measures were 8.4 (active), 10.5 (active) and 8.11 (active).
For CARMMRPVSDAGNASASA [FS-1753] the same measures were -0.43 (inactive), 0.272 (inactive) and -0.677 (inactive).
Take CAREDRDVNDAGNASASA [FS-2393]: the “furin cleavage Z-score” value runs as follows: (7.5 min) -1.02 (inactive); (15 min) -2.7 (inactive); (30 min) 0.632 (inactive).
For CARMRRYADAAGNASASA [FS-2355] the same measures were 5.77 (active), 7.7 (active) and 6.66 (active).
For CARDVRLVDAAGNASASA [FS-2655] the same measures were -0.899 (inactive), -0.757 (inactive) and 0.398 (inactive).
As to CATDCFRKHPAGNASASA [HC452], the “furin cleavage Z-score” value reads like this: (7.5 min) 0.56 (inactive); (15 min) -0.196 (inactive); (30 min) 1.34.
In the same order, the values of CAYLKGKWVPAGNASASA [HC549] are 0.545 (inactive), -0.258 (inactive) and -0.41 (inactive).
In the same order, the values of CAMEECSQHPAGNASASA [HC1779] are -0.177 (inactive), -0.782 (inactive) and 2.64.
In the same order, the values of CARCKRTVLDAGNASASA [FS-2482] are 0.324 (inactive), 1.14 and 3.14.
Take CARCKRGTGVAGNASASA [FS-2898]: the “furin cleavage Z-score” value (7.5 min) is 6.24 (active), the “furin cleavage Z-score” value (15 min) is 6.78 (active) and the “furin cleavage Z-score” value (30 min) was 5.78 (active).
For CARKKRSTGVAGNASASA [FS-2694] the same measures were 8.73 (active), 11.5 (active) and 10.3 (active).
For CARCKRGMKKAGNASASA [FS-1818] the same measures were 0.324 (inactive), 0.604 (inactive) and 3.09.
Regarding CARCRRGFGVAGNASASA [FS-1849], the “furin cleavage Z-score” value reads like this: (7.5 min) 0.0621 (inactive); (15 min) 1.42; (30 min) 1.48.
For CARCKRDCLEAGNASASA [FS-1996] the same measures were 9.7 (active), 9.34 (active) and 8.23 (active).
In the same order, the values of CARCVRDCDPAGNASASA [FS-3243] are 0.0718 (inactive), 1.92 and 2.77.
For the sequence CAEVVTSTGVAGNASASA [HC2236], the “furin cleavage Z-score” value was 0.288 (inactive) (7.5 min), -1.6 (inactive) (15 min) and -0.142 (inactive) (30 min).
For CARKKRTLRGAGNASASA [FS-2037] the same measures were 5.12 (active), 8.31 (active) and 6.62 (active).
